Laboratory results as given in PubChem BioAssay AID1159580 (chemical genetic matrix, 2015).
Screen size: about 5,500 compounds; about 2,000 (36%) were called active. Not shown: some 18% with an inconclusive outcome. Cut-off read from the data, not from the text of the source: active = normalized growth mostly below about 0.91 (no sharp cut-off); inconclusive = no clear call, values can overlap the other calls; inactive = mostly above about 0.92. This is one part of the list.

Experiment: chemical genetic growth profiling, strain panel (AID 1159580);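 note: tested at 20 µM; growth read once vehicle control cultures reached saturation at 30 °C; 1 = growth at the plate median or of vehicle wells; lower values mean less growth of the strain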
Details: S. cerevisiae deletion strains, growth OD

Measured: normalized growth

NC1=C(c2ccccc2)C(=O)NC1=O
inactive: locus YAL013W, strain DEP1, hits give low values 1.01 | locus YBR229C, strain ROT2, hits give low values 1.05 | locus YCL061C, strain MRC1, hits give low values 1.03 | locus YDL101C, strain DUN1, hits give low values 0.993 | locus YDR150W, strain NUM1, hits give low values 0.991 | locus YEL061C, strain CIN8, hits give low values 0.999 | locus YGR078C, strain PAC10, hits give low values 0.998 | locus YGR229C, strain SMI1, hits give low values 1.01 | locus YHR030C, strain SLT2, hits give low values 1.02 | locus YHR087W, strain rtc3, hits give low values 0.988 | locus YJR043C, strain POL32, hits give low values 1.01 | locus YJR075W, strain HOC1, hits give low values 0.95 | locus YLR039C, strain RIC1, hits give low values 1.02 | locus YLR058C, strain SHM2 (second series), hits give low values 1.02 | locus YLR085C, strain ARP6, hits give low values 0.946 | locus YLR262C, strain YPT6, hits give low values 1.01 | locus YML094W, strain GIM5, hits give low values 0.993 | locus YMR219W, strain ESC1, hits give low values 0.984 | locus YMR263W, strain SAP30, hits give low values 1.01 | locus YNL128W, strain TEP1, hits give low values 1.03 | locus YNL153C, strain GIM3, hits give low values 1 | locus YNL298W, strain CLA4 (second series), hits give low values 0.996 | locus YNL322C, strain KRE1, hits give low values 1 | locus YNR030W, strain Alg12, hits give low values 0.989 | locus YPL055C, strain LGE1, hits give low values 0.994 | locus YPL241C, strain CIN2, hits give low values 1.01 | locus YPR135W, strain CTF4, hits give low values 0.974
